Compound activity deposited in PubChem by The Scripps Research Institute Molecular Screening Center.
MOR-DOR inv ag-1 – inverse agonist of human OPRM1-OPRD1 heterodimerization | P35372+P41143 | cell-based MOR-DOR heterodimer luminescence, inverse agonism | inhibition, % at 9.3 µM | 0.21% of 340,000 active; in the data active = inhibition above about 22%, passing the limit was not always enough;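 also: 0% = cells with DMSO and 100% = wells without cells with DMSO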
Target sequence (P35372 whole entry, looked up): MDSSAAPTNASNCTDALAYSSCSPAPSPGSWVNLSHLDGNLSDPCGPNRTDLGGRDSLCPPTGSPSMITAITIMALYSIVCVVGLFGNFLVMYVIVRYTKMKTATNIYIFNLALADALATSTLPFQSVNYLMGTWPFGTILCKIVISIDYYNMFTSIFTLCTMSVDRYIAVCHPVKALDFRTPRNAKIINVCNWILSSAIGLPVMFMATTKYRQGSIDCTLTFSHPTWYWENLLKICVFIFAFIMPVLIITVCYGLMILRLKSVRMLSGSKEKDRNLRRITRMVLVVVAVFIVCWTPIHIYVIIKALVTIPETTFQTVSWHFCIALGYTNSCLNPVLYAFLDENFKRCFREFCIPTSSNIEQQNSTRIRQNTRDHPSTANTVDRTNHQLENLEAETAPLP
Target sequence (P41143 whole entry, looked up): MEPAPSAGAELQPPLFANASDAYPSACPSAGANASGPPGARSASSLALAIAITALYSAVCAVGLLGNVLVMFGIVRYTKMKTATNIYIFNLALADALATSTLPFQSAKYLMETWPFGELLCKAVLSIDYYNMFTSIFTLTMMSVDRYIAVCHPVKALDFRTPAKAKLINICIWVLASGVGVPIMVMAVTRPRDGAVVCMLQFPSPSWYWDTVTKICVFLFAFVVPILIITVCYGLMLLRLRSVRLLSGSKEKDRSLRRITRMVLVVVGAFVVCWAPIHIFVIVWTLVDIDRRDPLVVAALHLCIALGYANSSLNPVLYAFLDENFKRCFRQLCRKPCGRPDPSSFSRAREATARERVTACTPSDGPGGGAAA
HTR5A inv ag – counter-screen for OPRM1-OPRD1 inverse agonists: human HTR5A inverse agonism; P47898; HTR5A cell line, luminescence; inhibition, % at 9.3 µM; 0.083% of 340,000 active; in the data active = inhibition mostly above about 23%, no sharp cut-off; inactive = mostly below about 18%;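 also: 0% = cells with DMSO and 100% = no-cell wells with DMSO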
MOR-DOR ag – agonists of human mu-delta opioid receptor heterodimerization; P35372+P41143; cells, OPRM1-OPRD1 heterodimerization, luminescence; activation, % at 9.3 µM; 0.3% of 340,000 active; AID 504326; in the data active = activation above about 18%;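 also: 0% = vehicle-treated cells and 100% = reference agonist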
HGIII-sPLA2 inh – Inhibits HGIII-sPLA2 liposome hydrolysis, primary screen | Q9NZ20 | inhibition, % at 12.2 µM | QFRET BODIPY PC-A2 liposome hydrolysis, fluorescence | 0.56% of 370,000 active;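 active = inhibition above mean plus 3 SD of compounds lying within the high and low control bounds, cut at about 19% in these data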;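 also: 0% = median of test compound wells and 100% = no enzyme DMSO wells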
m5-HT2A agonist – activates the mouse 5-HT2A serotonin receptor. CHO-K1 mHTR2A beta-arrestin complementation, luminescence; percent of 30 µM serotonin response. 0.66% of 360,000 active. activation, % at 7.6 µM. P35363;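 active = activation above a run cutoff, the mean activation of all tested compounds plus 3 SD, cut at about 14% in these data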;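 also: 0% = plate median of compound wells and 100% = 30 µM serotonin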
HTR5A ag ctr – activates human HTR5A in OPRM1-OPRD1 agonist counter-screen; P47898; HTR5A agonist assay, luminescence, cell-based; activation, % at 9.3 µM; 0.61% of 340,000 active; AID 504692; in the data active = activation mostly above about 9.5%, no sharp cut-off; inactive = mostly below about 7.6%;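 also: 0% = cells with vehicle only and 100% = reference agonist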
MOR-DOR inv ag-2 – inverse agonist of OPRM1-OPRD1 heterodimerization in HTR5A counter-screen; inhibition, % at 9.3 µM; 190 tested, under 10 active; shares compounds with HTR5A inv ag; U2OS counter-screen cells, complementation luminescence;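 also: 0% = cells with DMSO and 100% = wells without cells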
HTR5A inv conf – confirmation of human HTR5A inverse agonists. AID 504916. HTR5A-expressing cells, inverse agonism, luminescence. inhibition, % at 9.3 µM. 190 tested, under 10 active. shares compounds with HTR5A inv ag;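 also: 0% = cells with DMSO and 100% = no cells with DMSO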
Numbers without * were called inactive. In the library only some 2.2% were active in any assay of this set; here they are far more common. Unless noted, no rule for the calls is given here.

Results for Cc1ccccc1CN1CCCCC(NC(=O)Nc2ccccc2)C1=O (stereo unspecified) ?
HGIII-sPLA2 inh: 2.5

What do the screens show for `CCc1c(C)sc(NC(=O)C2CC(c3c(F)cccc3Cl)=NO2)c1C#N` (stereo unspecified)?
MOR-DOR inv ag-1: -11.9; HTR5A inv ag: 33.0*; MOR-DOR ag: 2.4; HGIII-sPLA2 inh: 7.2; m5-HT2A agonist: 12.6; HTR5A ag ctr: -8.8; MOR-DOR inv ag-2: -46.6; HTR5A inv conf: -8.0

How did COC(=O)c1ccccc1-c1c2ccc(=N)cc-2oc2cc(N)ccc12 do in these assays?
MOR-DOR inv ag-1: 27.0; HTR5A inv ag: 34.8*; MOR-DOR ag: -5.1; HGIII-sPLA2 inh: -494.1; m5-HT2A agonist: -11.8; HTR5A ag ctr: -9.6; MOR-DOR inv ag-2: 13.1; HTR5A inv conf: 30.0

Results for Cn1cnc(S(=O)(=O)N2CCN(c3cccc(Cl)c3)CC2)c1 ?
MOR-DOR inv ag-1: 7.4; HTR5A inv ag: 37.8*; MOR-DOR ag: -1.4; HGIII-sPLA2 inh: 9.9; m5-HT2A agonist: -2.4; HTR5A ag ctr: 1.4; MOR-DOR inv ag-2: -14.8; HTR5A inv conf: -193.3

What do the screens show for `OC[C@@H]1CN(Cc2ccncc2)C[C@H](n2cnc3c(NC4CC4)ncnc32)O1`?
HGIII-sPLA2 inh: 12.2; m5-HT2A agonist: -1.2

How did CC(C)[C@H]1Cn2nnc(-c3ccccc3)c2Cn2c3ccccc3c(=O)n21 do in these assays?
HGIII-sPLA2 inh: 4.7

What do the screens show for `Cc1ccc(N(CC(=O)NC(C)(C)C)C(=O)CNC(=O)c2cccs2)c(C)c1`?
MOR-DOR inv ag-1: 4.4; HTR5A inv ag: 2.4; MOR-DOR ag: -0.9; HGIII-sPLA2 inh: -1.3; m5-HT2A agonist: -1.1; HTR5A ag ctr: -0.9

Results for COc1cccc(NC(=S)N/N=C2/CCCCc3ccccc32)c1 ?
MOR-DOR inv ag-1: 30.2; HTR5A inv ag: 35.2*; MOR-DOR ag: -4.6; HGIII-sPLA2 inh: 15.3; m5-HT2A agonist: -11.0; HTR5A ag ctr: -14.2; MOR-DOR inv ag-2: -17.7; HTR5A inv conf: 4.6

What do the screens show for `COc1ccc(S(=O)(=O)Nc2cccc3c2O[C@H](CN(C)S(=O)(=O)c2ccc(F)cc2)[C@H](C)CN([C@H](C)CO)C3=O)cc1`?
MOR-DOR inv ag-1: 5.2; HTR5A inv ag: 39.0*; MOR-DOR ag: -0.9; HGIII-sPLA2 inh: -13.9; m5-HT2A agonist: -4.1; HTR5A ag ctr: -0.9; MOR-DOR inv ag-2: -11.3; HTR5A inv conf: 12.4

Results for COc1cc(/C=C/C(=O)c2ccc(O)cc2)ccc1OCC#N ?
MOR-DOR inv ag-1: 16.2; HTR5A inv ag: 48.0*; MOR-DOR ag: -2.9; HGIII-sPLA2 inh: -14.1; m5-HT2A agonist: 0.7; HTR5A ag ctr: -14.1; MOR-DOR inv ag-2: -20.2; HTR5A inv conf: 0.3

How did Cc1ccsc1/C=C/c1ccc2cccc(O)c2n1 do in these assays?
MOR-DOR inv ag-1: -12.2; HTR5A inv ag: 32.1*; MOR-DOR ag: 2.8; HGIII-sPLA2 inh: 9.2; m5-HT2A agonist: -9.2; HTR5A ag ctr: -11.7; MOR-DOR inv ag-2: -84.1; HTR5A inv conf: 20.9

How did O=C(c1ccccc1)N1CCC2CCN(CCc3ccccc3)CC21 (stereo unspecified) do in these assays?
HGIII-sPLA2 inh: 6.4

How did COc1ccc2ccccc2c1C=NNC(=O)c1cc(-c2ccc(C)c(C)c2)n[nH]1 do in these assays?
HGIII-sPLA2 inh: -13.0

What do the screens show for `Cc1cc(C)n(-c2nc(Nc3ccccc3)nc(-n3nc(C)cc3C)n2)n1`?
MOR-DOR inv ag-1: 22.8; HTR5A inv ag: 6.5; MOR-DOR ag: -5.0; HGIII-sPLA2 inh: 11.0; m5-HT2A agonist: -0.2; HTR5A ag ctr: -1.5

Results for NS(=O)(=O)c1ccc(N=Nc2c[nH]c(=O)c(O)c2)cc1 ?
MOR-DOR inv ag-1: 19.4; HTR5A inv ag: 32.2*; MOR-DOR ag: -4.3; HGIII-sPLA2 inh: 3.3; m5-HT2A agonist: -8.8; HTR5A ag ctr: -9.1; MOR-DOR inv ag-2: 16.0; HTR5A inv conf: 28.6

How did CCOC(=O)C1CCN(C(=O)C(Cc2ccc3c(c2)OCO3)NC(C)=O)CC1 (stereo unspecified) do in these assays?
HGIII-sPLA2 inh: 1.9

Results for Cc1ccc2nc(-c3ccc(NS(C)(=O)=O)cc3)cc(-c3ccccc3)c2c1 ?
MOR-DOR inv ag-1: -16.2; HTR5A inv ag: -2.1; MOR-DOR ag: 3.0; HGIII-sPLA2 inh: -51.8; m5-HT2A agonist: 4.8; HTR5A ag ctr: 0.6

How did COc1ccc(CC(=O)N(C)CC(=O)Nc2c(C)cccc2C)cc1S(=O)(=O)N1CCOCC1 do in these assays?
MOR-DOR inv ag-1: -1.6; HTR5A inv ag: 27.7*; MOR-DOR ag: 0.4; HGIII-sPLA2 inh: 3.6; m5-HT2A agonist: -4.1; HTR5A ag ctr: -10.0; MOR-DOR inv ag-2: 80.6*; HTR5A inv conf: -3.1

What do the screens show for `CC(=O)N[C@@H]1C[C@@H]2O[C@H](CO)CC[C@@H]2O[C@@H]1CCc1ccc(C#CC2(O)CCCC2)cc1`?
HGIII-sPLA2 inh: 2.8

What do the screens show for `CCN(CC)c1ccc2nc3ccccc3[n+](CC)c2c1`?
MOR-DOR inv ag-1: 14.0; HTR5A inv ag: 34.0*; MOR-DOR ag: -2.9; m5-HT2A agonist: -3.1; HTR5A ag ctr: -9.2; MOR-DOR inv ag-2: -278.9; HTR5A inv conf: -4.0

What do the screens show for `COC(=O)[C@]12C[C@H](CC(=O)NCCC(C)C)C(=O)N(Cc3cccc4ccccc34)C1=C[C@H](C(C)C)O[C@@H]2C1CC1`?
HGIII-sPLA2 inh: -2.6

What do the screens show for `COc1ccc(Cl)cc1NC(=O)Nc1cnccn1`?
MOR-DOR inv ag-1: 2.0; HTR5A inv ag: 40.6*; MOR-DOR ag: -0.5; HGIII-sPLA2 inh: 2.7; m5-HT2A agonist: -5.7; HTR5A ag ctr: -15.9; MOR-DOR inv ag-2: -51.5; HTR5A inv conf: -3.2

What do the screens show for `Cc1n[nH]c(=S)n(NC(=O)CC(=O)Nn2c(=S)[nH]nc(C)c2=O)c1=O`?
MOR-DOR inv ag-1: -16.9; HTR5A inv ag: 65.2*; MOR-DOR ag: 3.1; HGIII-sPLA2 inh: 0.9; m5-HT2A agonist: -12.7; HTR5A ag ctr: -23.6; MOR-DOR inv ag-2: -84.6; HTR5A inv conf: 16.1

How did Cc1onc(-c2ccccc2)c1C(=O)Nc1nnc(N2CCCCCC2)s1 do in these assays?
MOR-DOR inv ag-1: 27.8; HTR5A inv ag: 24.8*; MOR-DOR ag: -5.5; HGIII-sPLA2 inh: 10.7; m5-HT2A agonist: -0.8; HTR5A ag ctr: -8.3; MOR-DOR inv ag-2: -6.0; HTR5A inv conf: 2.2

What do the screens show for `COc1cccc(/C=N/Nc2nc(Nc3ccccc3)nc(-n3nc(C)cc3C)n2)c1O`?
MOR-DOR inv ag-1: -4.5; HTR5A inv ag: 40.0*; MOR-DOR ag: 0.9; HGIII-sPLA2 inh: 16.3; m5-HT2A agonist: -31.3; HTR5A ag ctr: -18.2; MOR-DOR inv ag-2: inactive; HTR5A inv conf: -4.0

Results for C[C@H](O)[C@@H]1CN2CCc3c([nH]c4ccccc34)[C@@H]2C[C@@H]1N(C)C(=O)NC1CCCCC1 ?
HGIII-sPLA2 inh: -3.4; m5-HT2A agonist: -5.5

What do the screens show for `c1ccc2sc(-c3csc4c3CCNC4)nc2c1`?
HGIII-sPLA2 inh: -0.8
